Assay outcomes as filed in PubChem.
POLI inh: blocks human DNA polymerase iota activity. Q9UNA4. Pol iota fluorescent replication assay, 10 min. Potency, µM (top dose mostly 115 µM), for the others: at the top dose activity, negative = inhibition, most hits filed as inhibitors. 390,000 compounds, 1% hits. AID 588590; note: potency is the fitted concentration of half-maximal effect
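Fluorescent replication assay read twice, at 0 min and 10 min after adding 50 nM (final) substrate. Enzyme (10 nM) and compounds were first incubated 15 min at room temperature; enzyme-free buffer wells were negative controls.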
Pol eta inh-1: DNA polymerase eta (human) inhibition. Q9Y253. recombinant Pol eta, fluorescent DNA replication assay. Potency, µM (titrated, usually from 114 µM), for the others: top-dose activity change, negative = inhibition, usual class: inhibitors. 390,000 compounds, 1.2% hits. AID 588591; note: potency is the fitted concentration of half-maximal effect; % is set by controls: 0 for no effect and ±100 for the full control effect
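Pol eta (10 nM) was preincubated with compounds for 15 min at room temperature, after which fluorescent replication substrate (50 nM final) was added to start the reaction. Fluorescence was read kinetically at 0 and 10 min.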
Pol kappa inh-1: inhibitors of human DNA polymerase kappa; Q9UBT6; AID 588579; 400,000 compounds, 0.53% hits; Potency, µM (highest dose often 107 µM), for the others: top-dose activity, negative = inhibition, most hits filed as inhibitors; purified Pol kappa, fluorescent DNA synthesis assay, 10 min; note: potency is the fitted concentration of half-maximal effect; % is set by controls: 0 for no effect and ±100 for the full control effect
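Here, compound and 10 nM enzyme are combined for 15 min at room temperature; adding 50 nM substrate (final) starts DNA synthesis, tracked by fluorescence at 0 and 10 min against buffer-only wells.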
WRN helicase inh: WRN helicase (human) inhibition | WRN helicase unwinding, fluorescent forked duplex, kinetic | Potency, µM (titrated, usually from 114 µM), for inactives: at the top dose activity change, negative = inhibition, most hits filed as inhibitors | 360,000 compounds, 0.46% hits | AID 651768; note: potency is the fitted concentration of half-maximal effect; % is set by controls: 0 for no effect and ±100 for the full control effect; nearly all actives have a fitted effect of over 55% in size
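Fluorescence dequenching readout, ex 525 nm/em 598 nm, kinetic mode: forked duplex DNA (100 nM final) with adjacent fluorophore and quencher unwound by WRN (20 nM final) with 2 mM ATP. Compound preincubation 15 min, room temperature.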
POLB inh: DNA polymerase beta (human) inhibition; AID 485314; P06746; Potency, µM (titrated, usually from 114 µM), for inactives: top-dose activity change, negative = inhibition, hits mostly inhibitors; 340,000 compounds, 1.3% hits; Pol beta primer extension/strand displacement, fluorescence kinetic; note: potency is the fitted concentration of half-maximal effect; % is set by controls: 0 for no effect and ±100 for the full control effect
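Values derive from four-parameter Hill fits of normalized kinetic data: reads at 0 and 10 min following addition of 50 nM substrate to 10 nM Pol beta preincubated 15 min with compound.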
FEN1 inh: blocks human flap endonuclease 1; Potency, µM (series often up to 114 µM), inactives show at the highest dose activity change, negative = inhibition, hits mostly inhibitors; P39748; Recombinant FEN1 flap cleavage, fluorescence, 15 min; 390,000 compounds, 0.35% hits; note: potency is the fitted concentration of half-maximal effect; % is set by controls: 0 for no effect and ±100 for the full control effect; nearly all actives have a fitted effect of over 65% in size
Target sequence (P39748 whole entry, looked up): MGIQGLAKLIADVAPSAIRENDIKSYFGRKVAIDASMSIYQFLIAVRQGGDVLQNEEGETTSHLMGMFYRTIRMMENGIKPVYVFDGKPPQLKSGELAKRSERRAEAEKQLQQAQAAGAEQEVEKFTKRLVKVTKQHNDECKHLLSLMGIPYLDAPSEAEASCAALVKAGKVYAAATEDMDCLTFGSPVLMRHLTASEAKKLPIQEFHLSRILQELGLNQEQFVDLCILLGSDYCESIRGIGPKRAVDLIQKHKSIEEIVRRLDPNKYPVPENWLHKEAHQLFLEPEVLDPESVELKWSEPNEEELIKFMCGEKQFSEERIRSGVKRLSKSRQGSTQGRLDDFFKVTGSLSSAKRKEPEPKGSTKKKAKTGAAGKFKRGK
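In this screen, 50 nM flap DNA substrate was added to 10 nM FEN1 pretreated with compound for 15 min at room temperature; cleavage was followed with reads at 0 and 15 min, and Hill fitting gave concentration–response parameters.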
GALK confirm: confirmation of human galactokinase (GALK) inhibitors; 150 compounds, 70% hits; shares compounds with Pol eta inh-1; Potency, µM (series often up to 115 µM), for inactives: top-dose activity, negative = inhibition, most hits filed as inhibitors; purified GALK, Kinase-Glo ATP depletion luminescence
Redox cycling: counter-screen for GALK inhibitors: redox cycling H2O2 generation; Potency, µM (doses to about 115 µM), inactives show at the top dose activity change, negative = H2O2 signal, most hits filed as inhibitors; AID 2035; shares compounds with Pol eta inh-1; Phenol red-HRP H2O2 redox cycling, absorbance 600 nm; 150 compounds, 40% hits
HEK293 tox: HEK-293 cytotoxicity, GALK inhibitor secondary. shares compounds with Pol eta inh-1. HEK-293 viability, ATP luminescence (CellTiter-Glo), 24/48 h. Potency, µM (series often up to 46.1 µM), without a hit: top-dose activity change, negative = cytotoxicity, hits mostly inhibitors. 170 compounds, 10% hits. AID 2547; note: potency is the fitted concentration of half-maximal effect; % is set by controls: 0 for no effect and ±100 for the full control effect
Pol kappa inh-2: confirmation of human DNA polymerase kappa inhibitors; shares compounds with Pol eta inh-1; purified Pol-kappa, fluorescent strand-displacement substrate; Potency, µM, usual class: inhibitors; 920 compounds, 76% hits; AID 720501; note: potency is the fitted concentration of half-maximal effect
Pol eta inh-2: confirmation of human DNA polymerase eta inhibitors | shares compounds with Pol eta inh-1 | AID 720502 | Pol eta primer extension, TAMRA/BHQ fluorescence, 10 min | 2,600 compounds, 64% hits | Potency, µM, most hits filed as inhibitors; note: potency is the fitted concentration of half-maximal effect
* = called active by the depositor; [ ] = dose if it differs, or a comment. This is a sample that favours compounds with a hit; in the whole collection about 2.4% have one here. Calls come from the whole dose curve; as a rule, active = well fitted curve in the direction sought with a large enough effect; inconclusive = small, poorly fitted or top-dose-only effect, or another doubt; inactive = no such curve, though single readings can be large; an effect the other way counts as inactive or inconclusive.

`O=[N+]([O-])c1ccc(Sc2nc3ccccc3o2)c([N+](=O)[O-])c1` gave POLI inh 11µM*, Pol eta inh-1 50µM*, Pol kappa inh-1 -4%, WRN helicase inh inconclusive, POLB inh 5%, FEN1 inh -5% and Pol eta inh-2 inconclusive.
`CC(C)c1cc2c(c(O)c1O)[C@@]1(C(=O)O)CCCC(C)(C)[C@@H]1CC2` gave Pol kappa inh-1 -10%[60.1 µM].
Cc1nc2ccccc2c(=O)n1-c1nccs1 was read as WRN helicase inh 9%[57.1 µM].
`CCOc1ccc(/C=C2/C(=O)NC(=O)N(CCc3ccc(F)cc3)C2=O)cc1` gave POLI inh -10%, Pol eta inh-1 -6%, Pol kappa inh-1 -8%, WRN helicase inh -18%, POLB inh -6% and FEN1 inh -23%.
Screening Cc1cc2c(C(C)C)c(O)c(O)c(C=O)c2c(O)c1-c1c(C)cc2c(C(C)C)c(O)c(O)c(C=O)c2c1O returned POLI inh 2.5µM*, Pol kappa inh-1 11µM*, POLB inh 0.56µM*, FEN1 inh 2.5µM*, GALK confirm 24µM*, Redox cycling -9% and HEK293 tox 6%.
Screening C[C@H]1C[C@H](C)C(=O)[C@@H]([C@H](O)CC2CC(=O)NC(=O)C2)C1 returned Pol kappa inh-1 -4%[19.4 µM].
`CCC(C)N1C(=O)/C(=C/c2ccc3c(c2)CCN3CCCCl)C(=O)NC1=S` (stereo not given) gave POLI inh inconclusive, Pol eta inh-1 16µM*, Pol kappa inh-1 inconclusive, WRN helicase inh -16%[11.6 µM], POLB inh 16µM*, FEN1 inh -10%, Pol kappa inh-2 84* and Pol eta inh-2 76*.
C=C1[C@@H]2C[C@]3(C(CC2=O)[C@]24C5C[C@H]3[C@H]2N(CC)C[C@]5(C)CC[C@@H]4O)[C@@H]1O (stereo not given in full) was read as Pol kappa inh-1 17%[60.1 µM].
For Cc1ccccc1-c1cncnc1NCCc1cnc[nH]1 the results were Pol kappa inh-1 0%[60.1 µM].
Screening Cc1cc(/C=C2\C(=O)NC(=O)N(Cc3ccccc3)C2=O)c(C)n1C1CC1 returned POLI inh inconclusive, Pol eta inh-1 -23%, Pol kappa inh-1 -12%, WRN helicase inh -14%, POLB inh inconclusive and FEN1 inh 3%.
`CN(C)c1ccc(C=C2C(=O)NC(=S)NC2=O)cc1[N+](=O)[O-]` gave POLI inh 143%, Pol eta inh-1 11%, Pol kappa inh-1 -8%, WRN helicase inh inconclusive, POLB inh inconclusive and FEN1 inh -1%.
CC(C)[C@H](NC(=O)[C@H](CC(=O)O)NC(=O)[C@H](Cc1ccccc1)NC(=O)[C@@H](C)NC(=O)[C@@H](N)Cc1ccc(O)cc1)C(=O)N[C@H](C(=O)NCC(N)=O)C(C)C was read as Pol kappa inh-1 15%[60.1 µM].
`Cc1cccn2c(=O)cc(COc3cccc(NC(=O)COc4ccc(F)cc4)c3)nc12` gave POLI inh -4%, Pol eta inh-1 inconclusive, Pol kappa inh-1 -13%[60.1 µM], POLB inh -27% and FEN1 inh -10%.
Screening O=C1NC(=S)NC(=O)C12C(c1ccc(F)cc1)NC(=S)NC2c1ccc(F)cc1 (stereo not given) returned POLI inh -17%, Pol eta inh-1 40µM*, Pol kappa inh-1 0%, WRN helicase inh -25%[57.1 µM], POLB inh 9%, FEN1 inh -13% and Pol eta inh-2 inconclusive.
Screening O=C(O)c1ccccc1-c1ccc(C=C2C(=O)N(c3ccccc3)C(=S)N(c3ccccc3)C2=O)o1 returned POLI inh inconclusive, Pol eta inh-1 18µM*, Pol kappa inh-1 inconclusive, WRN helicase inh inconclusive, POLB inh 45µM*, FEN1 inh inconclusive, Pol kappa inh-2 17* and Pol eta inh-2 34*.
Screening Cn1cccc1/C=C1/C(=O)NC(=O)N(Cc2ccccc2)C1=O returned POLI inh 16µM*, Pol eta inh-1 inconclusive, Pol kappa inh-1 79µM*, WRN helicase inh inconclusive, POLB inh 4%, FEN1 inh -9% and Pol eta inh-2 76*.
Screening CN1CCCCC1Cn1cc(C(=O)c2cc([N+](=O)[O-])ccc2I)c2ccccc21 (stereo not given) returned Pol kappa inh-1 -15%[60.1 µM].
`O=C1Nc2ccccc2/C1=C/c1nc2ccccc2c(=O)n1-c1ccc(O)cc1` gave POLI inh 18µM*, Pol eta inh-1 inconclusive, Pol kappa inh-1 inconclusive, WRN helicase inh inconclusive, POLB inh inconclusive, FEN1 inh inconclusive and Pol eta inh-2 inconclusive.
`Cc1ccccc1N1C(=O)/C(=C/c2ccco2)C(=O)NC1=S` gave POLB inh 0.32µM*, GALK confirm inconclusive, Redox cycling -26% and HEK293 tox -1%.
For Cc1cc(/C=C2/C(=O)NC(=O)N(Cc3ccco3)C2=O)c(C)n1-c1ccccc1 the results were POLI inh 2.2µM*, Pol eta inh-1 35µM*, Pol kappa inh-1 71µM*, WRN helicase inh inconclusive, POLB inh 18µM*, FEN1 inh 4% and Pol eta inh-2 76*.
Screening O=C1NC(=S)N(Cc2ccco2)C(=O)/C1=C\c1cccs1 returned POLB inh 1.1µM*, GALK confirm inconclusive, Redox cycling 2% and HEK293 tox -2%.
